{"source": "the supplement of paper PMC10849652", "experiment_in_all_cases": "log2 fold change, soluble protein after heating vs DMSO (PISA); higher = thermal stabilisation; K562 lysate, 10 uM; active = over 0.2 and 3.5 SD of the protein, either way, in both replicates (recomputed)", "key": {"[1]": {"compound": "CN1CCc2c(c3ccccc3n2Cc2ccc(C(=O)NO)cc2)C1 [Tubastatin A]", "summary_of_the_method": "(§1)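 The values are log-two fold changes in thermal stability compared with solvent controls and come from duplicates. They were obtained by TMTpro 16plex LC-MS/MS, with channel sums equalised, on the supernatant after 21,000xg for 90 min. That supernatant came from crude K562 extract at 1 mg/mL protein treated with 10 μM compound for 30 min, heated for 3 min across 48°C-58°C, pooled and brought to 0.5% NP-40 at 4°C.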"}, "[2]": {"compound": "CNC(=O)c1ccc(Nc2ncc(C(F)(F)F)c(NCc3nccnc3N(C)S(C)(=O)=O)n2)cc1 [defactinib]", "summary_of_the_method": "as §1"}, "[3]": {"compound": "CNc1nc(-c2ccc3c(N)n[nH]c3c2)cc(N2C[C@@H](C(=O)NC3CCCCC3)CC[C@H]2C)n1", "summary_of_the_method": "as §1"}, "[4]": {"compound": "COc1cc(Nc2ncc3c(n2)-c2ccc(Cl)cc2C(c2c(F)cccc2OC)=NC3)ccc1C(=O)O [alisertib]", "summary_of_the_method": "as §1"}, "[5]": {"compound": "COc1cc2ncnc(Nc3ccc(F)c(Cl)c3)c2cc1OCCCN1CCOCC1 [gefitinib]", "summary_of_the_method": "as §1"}, "[6]": {"compound": "CS(=O)(=O)N1CCN(Cc2cc3nc(-c4cccc5[nH]ncc45)nc(N4CCOCC4)c3s2)CC1 [pictilisib]", "summary_of_the_method": "as §1"}, "[7]": {"compound": "C[C@H](Nc1ncnc2nc[nH]c12)c1cc2cccc(Cl)c2c(=O)n1-c1ccccc1 [duvelisib]", "summary_of_the_method": "as §1"}, "[8]": {"compound": "Cc1ccc(NC(=O)c2ccc(CN3CC[C@H](N(C)C)C3)c(C(F)(F)F)c2)cc1Nc1nccc(-c2cncnc2)n1 [bafetinib]", "summary_of_the_method": "as §1"}, "[9]": {"compound": "CNC(=O)C1=CC=CC=C1NC2=NC(=NC=C2Cl)NC3=C(C=C(C=C3)N4CCOCC4)OC", "summary_of_the_method": "as §1"}, "[10]": {"compound": "C[C@@H](Oc1cc(-c2cnn(C3CCNCC3)c2)cnc1N)c1c(Cl)ccc(F)c1Cl [crizotinib]", "summary_of_the_method": "as §1"}, "[11]": {"compound": "Cc1ccc(-n2nc(C(C)(C)C)cc2NC(=O)Nc2ccc(OCCN3CCOCC3)c3ccccc23)cc1 [doramapimod]", "summary_of_the_method": "as §1"}, "[12]": {"compound": "COC(=O)N[C@@H](C)CNc1nccc(-c2cn(C(C)C)nc2-c2cc(Cl)cc(NS(C)(=O)=O)c2F)n1 [encorafenib]", "summary_of_the_method": "as §1"}, "[13]": {"compound": "COC(=O)[C@H](CCSC)NC(=O)C1=C(C=C(C=C1)NC[C@H](CS)N)C2=CC=CC=C2", "summary_of_the_method": "as §1"}, "[14]": {"compound": "Cc1cc(Nc2cc(N3CCN(C)CC3)nc(Sc3ccc(NC(=O)C4CC4)cc3)n2)n[nH]1 [tozasertib]", "summary_of_the_method": "as §1"}, "[15]": {"compound": "CN1CC[C@H](c2c(O)cc(O)c3c(=O)cc(-c4ccccc4Cl)oc23)[C@H](O)C1 [alvocidib]", "summary_of_the_method": "as §1"}, "[16]": {"compound": "C[C@H](C1=CC=C(C=C1)C(=O)NC2=C3C=CNC3=NC=C2)N", "summary_of_the_method": "as §1"}, "[17]": {"compound": "Cc1cc(Nc2cc(CN3CCOCC3)c3nc(C)c(Cc4ccc(Cl)cc4F)n3n2)n[nH]1 [gandotinib]", "summary_of_the_method": "as §1"}, "[18]": {"compound": "Cc1cccc(CC(=O)N2CCc3c2ccc(-c2cn(C)c4ncnc(N)c24)c3F)n1", "summary_of_the_method": "as §1"}, "[19]": {"compound": "COc1cc2nc(-c3cc(F)ccc3O)nc(N[C@@H]3CNC[C@H]3C(C)(C)O)c2cc1OC", "summary_of_the_method": "as §1"}, "[20]": {"compound": "CS(=O)(=O)CCNCc1ccc(-c2ccc3ncnc(Nc4ccc(OCc5cccc(F)c5)c(Cl)c4)c3c2)o1 [lapatinib]", "summary_of_the_method": "as §1"}}, "note": "Targets with a hit are over-represented here; the source holds about 8,800 in all. About 0.5% of all pairs of compound and target were hits. Unmarked numbers belong to inactive results.", "data": [{"target": "URGCP (UniProt Q8TCY9)", "sequence (Q8TCY9 whole entry, looked up)": "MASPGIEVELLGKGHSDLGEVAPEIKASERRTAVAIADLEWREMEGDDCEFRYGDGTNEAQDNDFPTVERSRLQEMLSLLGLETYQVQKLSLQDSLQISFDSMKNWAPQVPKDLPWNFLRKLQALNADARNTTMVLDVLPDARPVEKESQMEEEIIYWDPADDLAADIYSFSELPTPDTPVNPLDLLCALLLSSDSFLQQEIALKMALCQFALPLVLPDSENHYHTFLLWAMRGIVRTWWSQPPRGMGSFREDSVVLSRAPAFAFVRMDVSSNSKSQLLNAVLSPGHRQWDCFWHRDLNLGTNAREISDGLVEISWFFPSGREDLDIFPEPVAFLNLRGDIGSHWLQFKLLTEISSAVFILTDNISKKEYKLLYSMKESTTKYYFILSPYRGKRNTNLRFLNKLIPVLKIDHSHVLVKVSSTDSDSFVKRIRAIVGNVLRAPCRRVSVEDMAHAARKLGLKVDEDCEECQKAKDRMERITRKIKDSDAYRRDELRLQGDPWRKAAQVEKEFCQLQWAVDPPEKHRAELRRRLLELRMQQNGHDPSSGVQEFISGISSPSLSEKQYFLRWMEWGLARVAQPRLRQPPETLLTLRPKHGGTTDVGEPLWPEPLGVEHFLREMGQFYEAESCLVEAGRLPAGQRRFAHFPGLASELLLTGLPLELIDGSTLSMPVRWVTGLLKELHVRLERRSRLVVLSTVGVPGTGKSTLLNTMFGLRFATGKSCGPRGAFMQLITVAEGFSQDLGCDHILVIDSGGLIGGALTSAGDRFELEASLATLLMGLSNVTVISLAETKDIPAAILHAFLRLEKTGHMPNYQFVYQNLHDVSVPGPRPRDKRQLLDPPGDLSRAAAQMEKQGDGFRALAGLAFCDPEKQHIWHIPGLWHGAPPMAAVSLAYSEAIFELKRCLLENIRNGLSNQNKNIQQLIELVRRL", "values": [{"measurement": "log2 fold change", "setting": "[1]", "value": 0.168}, {"measurement": "log2 fold change", "setting": "[2]", "value": -0.19}, {"measurement": "log2 fold change", "setting": "[3]", "value": -0.005}, {"measurement": "log2 fold change", "setting": "[4]", "value": 0.003}, {"measurement": "log2 fold change", "setting": "[5]", "value": 0.006}, {"measurement": "log2 fold change", "setting": "[6]", "value": -0.025}, {"measurement": "log2 fold change", "setting": "[7]", "value": 0.158}, {"measurement": "log2 fold change", "setting": "[8]", "value": -0.137}]}, {"target": "ZNF281 (UniProt Q9Y2X9)", "sequence (Q9Y2X9 whole entry, looked up)": "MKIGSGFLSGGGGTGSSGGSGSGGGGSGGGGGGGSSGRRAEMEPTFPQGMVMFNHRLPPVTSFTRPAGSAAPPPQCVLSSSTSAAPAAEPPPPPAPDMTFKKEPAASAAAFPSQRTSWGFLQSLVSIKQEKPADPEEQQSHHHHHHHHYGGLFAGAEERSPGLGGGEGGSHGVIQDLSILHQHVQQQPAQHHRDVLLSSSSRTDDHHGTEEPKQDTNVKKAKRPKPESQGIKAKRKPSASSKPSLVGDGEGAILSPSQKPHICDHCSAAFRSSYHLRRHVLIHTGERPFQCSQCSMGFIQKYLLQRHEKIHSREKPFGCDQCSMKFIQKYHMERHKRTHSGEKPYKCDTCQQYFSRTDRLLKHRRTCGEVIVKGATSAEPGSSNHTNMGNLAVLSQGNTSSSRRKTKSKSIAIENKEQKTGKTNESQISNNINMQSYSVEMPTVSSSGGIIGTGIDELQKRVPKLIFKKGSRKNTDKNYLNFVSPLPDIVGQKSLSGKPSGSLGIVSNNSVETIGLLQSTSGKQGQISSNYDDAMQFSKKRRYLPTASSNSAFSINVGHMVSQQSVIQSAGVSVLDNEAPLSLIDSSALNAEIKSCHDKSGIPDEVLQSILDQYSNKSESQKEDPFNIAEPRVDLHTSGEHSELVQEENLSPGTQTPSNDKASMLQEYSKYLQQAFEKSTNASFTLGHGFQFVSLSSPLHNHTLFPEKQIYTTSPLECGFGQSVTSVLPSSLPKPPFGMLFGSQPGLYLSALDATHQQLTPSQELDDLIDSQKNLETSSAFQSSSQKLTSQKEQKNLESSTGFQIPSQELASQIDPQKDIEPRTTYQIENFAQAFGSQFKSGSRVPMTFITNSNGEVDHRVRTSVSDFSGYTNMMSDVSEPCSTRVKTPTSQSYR", "values": [{"measurement": "log2 fold change", "setting": "[1]", "value": -0.16}, {"measurement": "log2 fold change", "setting": "[9]", "value": 0.025}, {"measurement": "log2 fold change", "setting": "[3]", "value": 0.095}, {"measurement": "log2 fold change", "setting": "[10]", "value": 0.003}, {"measurement": "log2 fold change", "setting": "[7]", "value": 0.029}, {"measurement": "log2 fold change", "setting": "[11]", "value": 0.02}]}, {"target": "VASN (UniProt Q6EMK4)", "sequence (Q6EMK4 whole entry, looked up)": "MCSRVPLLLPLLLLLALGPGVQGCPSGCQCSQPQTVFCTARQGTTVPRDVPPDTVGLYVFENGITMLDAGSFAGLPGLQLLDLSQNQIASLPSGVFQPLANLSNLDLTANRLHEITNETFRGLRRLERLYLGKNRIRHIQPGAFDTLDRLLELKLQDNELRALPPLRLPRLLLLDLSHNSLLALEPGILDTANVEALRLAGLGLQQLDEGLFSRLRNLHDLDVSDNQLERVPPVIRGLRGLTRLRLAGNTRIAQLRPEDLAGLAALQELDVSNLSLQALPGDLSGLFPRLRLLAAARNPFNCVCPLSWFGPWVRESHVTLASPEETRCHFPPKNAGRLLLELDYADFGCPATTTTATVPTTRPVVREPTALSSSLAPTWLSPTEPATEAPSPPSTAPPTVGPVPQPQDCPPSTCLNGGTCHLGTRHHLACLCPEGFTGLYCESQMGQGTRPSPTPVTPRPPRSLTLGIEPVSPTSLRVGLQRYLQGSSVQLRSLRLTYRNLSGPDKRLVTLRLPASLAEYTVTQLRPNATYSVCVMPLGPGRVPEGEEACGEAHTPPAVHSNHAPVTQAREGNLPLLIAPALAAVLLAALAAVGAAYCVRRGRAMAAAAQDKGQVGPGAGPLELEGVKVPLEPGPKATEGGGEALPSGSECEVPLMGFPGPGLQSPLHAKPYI", "values": [{"measurement": "log2 fold change", "setting": "[1]", "value": -0.161}, {"measurement": "log2 fold change", "setting": "[9]", "value": -0.087}, {"measurement": "log2 fold change", "setting": "[3]", "value": 0.096}, {"measurement": "log2 fold change", "setting": "[12]", "value": 0.2}, {"measurement": "log2 fold change", "setting": "[13]", "value": 0.02}, {"measurement": "log2 fold change", "setting": "[7]", "value": -0.119}, {"measurement": "log2 fold change", "setting": "[14]", "value": 0.08}]}, {"target": "UNC13A (UniProt Q9UPW8)", "values": [{"measurement": "log2 fold change", "setting": "[15]", "value": -0.643}, {"measurement": "log2 fold change", "setting": "[9]", "value": -0.11}, {"measurement": "log2 fold change", "setting": "[4]", "value": -0.067}, {"measurement": "log2 fold change", "setting": "[5]", "value": -0.076}, {"measurement": "log2 fold change", "setting": "[16]", "value": -1.52}, {"measurement": "log2 fold change", "setting": "[17]", "value": 0.331}, {"measurement": "log2 fold change", "setting": "[18]", "value": 0.481}]}, {"target": "ZSWIM8 isoform 4 (UniProt A7E2V4)", "sequence (A7E2V4 whole entry, looked up)": "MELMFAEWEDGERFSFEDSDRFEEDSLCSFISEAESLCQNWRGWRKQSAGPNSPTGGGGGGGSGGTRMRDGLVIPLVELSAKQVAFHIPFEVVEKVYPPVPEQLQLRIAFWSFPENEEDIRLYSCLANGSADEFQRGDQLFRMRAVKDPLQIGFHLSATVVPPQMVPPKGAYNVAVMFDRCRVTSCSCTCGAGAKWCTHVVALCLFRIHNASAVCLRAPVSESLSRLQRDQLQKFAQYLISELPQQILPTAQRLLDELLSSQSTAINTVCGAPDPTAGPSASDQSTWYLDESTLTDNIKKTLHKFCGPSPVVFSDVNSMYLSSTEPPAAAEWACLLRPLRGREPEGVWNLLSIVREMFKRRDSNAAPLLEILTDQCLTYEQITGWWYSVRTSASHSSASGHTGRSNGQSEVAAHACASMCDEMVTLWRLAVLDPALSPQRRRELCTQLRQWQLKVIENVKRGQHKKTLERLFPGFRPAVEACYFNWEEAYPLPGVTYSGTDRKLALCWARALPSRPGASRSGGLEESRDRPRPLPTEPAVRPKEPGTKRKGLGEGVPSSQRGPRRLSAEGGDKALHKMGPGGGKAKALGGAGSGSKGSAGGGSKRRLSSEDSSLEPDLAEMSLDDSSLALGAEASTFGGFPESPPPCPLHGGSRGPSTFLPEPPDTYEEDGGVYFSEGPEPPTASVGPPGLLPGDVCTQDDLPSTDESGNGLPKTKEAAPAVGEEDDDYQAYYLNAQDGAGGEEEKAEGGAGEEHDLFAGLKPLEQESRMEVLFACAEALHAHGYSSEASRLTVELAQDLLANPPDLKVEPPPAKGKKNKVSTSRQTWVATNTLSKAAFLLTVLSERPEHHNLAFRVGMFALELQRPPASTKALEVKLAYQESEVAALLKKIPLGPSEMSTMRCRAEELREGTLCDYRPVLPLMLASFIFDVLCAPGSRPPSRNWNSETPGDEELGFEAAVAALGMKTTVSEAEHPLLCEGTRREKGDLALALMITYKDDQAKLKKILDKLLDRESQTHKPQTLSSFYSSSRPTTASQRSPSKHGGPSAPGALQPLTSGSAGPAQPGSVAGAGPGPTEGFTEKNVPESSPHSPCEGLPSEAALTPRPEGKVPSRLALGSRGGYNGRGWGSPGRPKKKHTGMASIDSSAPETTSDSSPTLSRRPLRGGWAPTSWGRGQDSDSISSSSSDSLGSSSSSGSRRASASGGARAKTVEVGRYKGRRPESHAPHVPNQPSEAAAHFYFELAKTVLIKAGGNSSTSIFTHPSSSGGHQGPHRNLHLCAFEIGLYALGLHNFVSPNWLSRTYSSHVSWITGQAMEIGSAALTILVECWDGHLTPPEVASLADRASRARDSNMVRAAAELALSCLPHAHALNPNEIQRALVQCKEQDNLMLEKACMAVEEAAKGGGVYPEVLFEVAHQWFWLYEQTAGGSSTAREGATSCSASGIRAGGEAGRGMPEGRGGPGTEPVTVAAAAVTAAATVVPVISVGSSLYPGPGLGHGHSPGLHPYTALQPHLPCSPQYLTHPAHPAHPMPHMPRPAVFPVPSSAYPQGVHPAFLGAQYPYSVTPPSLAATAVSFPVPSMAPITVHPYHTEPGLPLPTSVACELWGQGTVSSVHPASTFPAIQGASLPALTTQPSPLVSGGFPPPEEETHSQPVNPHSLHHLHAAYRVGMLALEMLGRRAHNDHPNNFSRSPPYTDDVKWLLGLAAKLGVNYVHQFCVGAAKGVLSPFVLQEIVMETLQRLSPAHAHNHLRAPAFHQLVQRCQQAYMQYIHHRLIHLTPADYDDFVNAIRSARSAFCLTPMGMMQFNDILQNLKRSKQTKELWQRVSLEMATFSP", "values": [{"measurement": "log2 fold change", "setting": "[15]", "value": 0.078}, {"measurement": "log2 fold change", "setting": "[1]", "value": 0.149}, {"measurement": "log2 fold change", "setting": "[9]", "value": -0.171}, {"measurement": "log2 fold change", "setting": "[2]", "value": 0.088}, {"measurement": "log2 fold change", "setting": "[3]", "value": -0.226}, {"measurement": "log2 fold change", "setting": "[12]", "value": 0.035}, {"measurement": "log2 fold change", "setting": "[13]", "value": -0.071}, {"measurement": "log2 fold change", "setting": "[4]", "value": -0.034}, {"measurement": "log2 fold change", "setting": "[5]", "value": -0.073}, {"measurement": "log2 fold change", "setting": "[6]", "value": -0.253}, {"measurement": "log2 fold change", "setting": "[10]", "value": 0.027}, {"measurement": "log2 fold change", "setting": "[16]", "value": -0.027}, {"measurement": "log2 fold change", "setting": "[7]", "value": -0.145}, {"measurement": "log2 fold change", "setting": "[17]", "value": -0.153}, {"measurement": "log2 fold change", "setting": "[14]", "value": 0.169}, {"measurement": "log2 fold change", "setting": "[11]", "value": -0.084}, {"measurement": "log2 fold change", "setting": "[8]", "value": -0.257}, {"measurement": "log2 fold change", "setting": "[18]", "value": 0.205}]}, {"target": "WEE1 (UniProt P30291)", "sequence (P30291 whole entry, looked up)": "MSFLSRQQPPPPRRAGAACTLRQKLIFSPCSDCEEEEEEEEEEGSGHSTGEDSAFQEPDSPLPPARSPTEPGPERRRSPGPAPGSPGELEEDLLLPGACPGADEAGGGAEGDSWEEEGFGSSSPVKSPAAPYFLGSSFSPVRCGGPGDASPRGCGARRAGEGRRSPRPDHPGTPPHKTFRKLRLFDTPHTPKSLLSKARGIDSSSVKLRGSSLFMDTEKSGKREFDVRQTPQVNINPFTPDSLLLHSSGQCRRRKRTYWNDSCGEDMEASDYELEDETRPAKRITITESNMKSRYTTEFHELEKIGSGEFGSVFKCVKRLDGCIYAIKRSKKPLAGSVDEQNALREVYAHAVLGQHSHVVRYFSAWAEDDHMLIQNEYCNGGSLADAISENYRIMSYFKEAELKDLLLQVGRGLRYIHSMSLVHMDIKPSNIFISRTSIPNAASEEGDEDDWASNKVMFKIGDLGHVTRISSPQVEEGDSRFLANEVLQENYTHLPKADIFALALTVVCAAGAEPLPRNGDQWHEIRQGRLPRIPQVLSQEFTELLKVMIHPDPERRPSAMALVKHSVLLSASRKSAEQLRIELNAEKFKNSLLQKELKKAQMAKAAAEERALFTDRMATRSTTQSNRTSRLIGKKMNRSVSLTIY", "values": [{"measurement": "log2 fold change", "setting": "[1]", "value": -0.194}, {"measurement": "log2 fold change", "setting": "[9]", "value": "0.498 (active)"}, {"measurement": "log2 fold change", "setting": "[2]", "value": 0.145}, {"measurement": "log2 fold change", "setting": "[3]", "value": -0.072}, {"measurement": "log2 fold change", "setting": "[12]", "value": -0.035}, {"measurement": "log2 fold change", "setting": "[13]", "value": 0.11}, {"measurement": "log2 fold change", "setting": "[4]", "value": 0.018}, {"measurement": "log2 fold change", "setting": "[19]", "value": 0.055}, {"measurement": "log2 fold change", "setting": "[5]", "value": 0.129}, {"measurement": "log2 fold change", "setting": "[20]", "value": -0.034}, {"measurement": "log2 fold change", "setting": "[6]", "value": -0.047}, {"measurement": "log2 fold change", "setting": "[10]", "value": -0.141}, {"measurement": "log2 fold change", "setting": "[7]", "value": 0.033}, {"measurement": "log2 fold change", "setting": "[14]", "value": 0.011}, {"measurement": "log2 fold change", "setting": "[11]", "value": 0.183}, {"measurement": "log2 fold change", "setting": "[8]", "value": 0.068}]}]}
